ALOX12 inh: ALOX12 (human) lipoxygenase inhibition; P18054; purified 12hLO, xylenol orange hydroperoxide absorbance; Potency, µM (series often up to 108 µM), inactives show top-dose activity change, negative = inhibition, most hits filed as inhibitors; 580,000 compounds, 1.1% hits; also: potency is read from the fitted curve at half-maximal effect
Target sequence (P18054 whole entry, looked up): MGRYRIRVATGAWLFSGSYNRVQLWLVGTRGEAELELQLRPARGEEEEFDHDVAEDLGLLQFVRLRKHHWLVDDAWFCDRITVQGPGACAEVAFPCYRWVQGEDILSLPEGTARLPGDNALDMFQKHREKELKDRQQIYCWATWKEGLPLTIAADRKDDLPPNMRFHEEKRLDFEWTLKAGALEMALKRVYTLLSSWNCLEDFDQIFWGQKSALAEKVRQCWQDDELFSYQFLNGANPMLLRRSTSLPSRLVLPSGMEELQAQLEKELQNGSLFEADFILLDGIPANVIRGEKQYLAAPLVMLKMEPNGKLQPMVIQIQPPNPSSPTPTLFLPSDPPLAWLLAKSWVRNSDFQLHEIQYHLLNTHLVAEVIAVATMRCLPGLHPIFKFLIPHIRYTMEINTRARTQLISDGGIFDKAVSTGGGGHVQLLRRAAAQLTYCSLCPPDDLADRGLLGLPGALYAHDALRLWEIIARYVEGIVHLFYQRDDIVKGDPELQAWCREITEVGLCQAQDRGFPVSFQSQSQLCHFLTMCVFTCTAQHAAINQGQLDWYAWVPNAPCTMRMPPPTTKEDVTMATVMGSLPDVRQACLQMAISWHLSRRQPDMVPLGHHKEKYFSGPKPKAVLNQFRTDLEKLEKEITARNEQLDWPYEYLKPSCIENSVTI
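Purified human 12hLO (150 nM final) in 25 mM Hepes, 0.01% Triton X-100, pH 7.0 was preincubated 15 min at room temperature with compound. Then 40 uM arachidonic acid was added, 30 min. Hydroperoxide was read by Fe-XO absorbance ratio 573/405 nm.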
TDP1 cell CPT: DT40-hTDP1 cell growth loss with CPT; chicken DT40 Tdp1-/-;hTDP1 cells + 20 nM CPT, ATP luminescence, 48 h; Potency, µM (doses to about 46.2 µM), for inactives: at the top dose activity change, negative = growth inhibition, usual class: inhibitors; 420,000 compounds, 12% hits; also: potency is read from the fitted curve at half-maximal effect; nearly all actives have a fitted effect of over 55% in size
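Chicken DT40 Tdp1-/- cells stably complemented with human TDP1 were seeded at 400 cells/well in medium containing 20 nM camptothecin, exposed to pin-transferred compounds, and grown at 37 °C for at least 48 hr. Viability was read as ATP luminescence.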
TDP1 cell noCPT: qHTS for Inhibitors of human tyrosyl-DNA phosphodiesterase 1 (TDP1): qHTS in cells in absence of CPT; DT40 Tdp1-/- hTDP1 cells, no CPT, ATP luminescence, 48 h; Potency, µM (series often up to 46.2 µM), for inactives: top-dose activity change, negative = growth inhibition, most hits filed as inhibitors; 420,000 compounds, 15% hits; AID 686978, 2013; also: potency is read from the fitted curve at half-maximal effect; nearly all actives have a fitted effect of over 55% in size
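Luminescent ATP content (CellTiter-Glo) served as the growth readout. Knockout chicken DT40 cells expressing human TDP1 were exposed to compounds without camptothecin for a minimum 48 hr at 37 °C.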
HT1080-NT tox: kills 2HG-producing HT-1080-NT fibrosarcoma cells; HT-1080-NT fibrosarcoma viability, CellTiter-Glo ATP luminescence, 48 h; 360,000 compounds, 1.6% hits; Potency, µM (titrated, usually from 46.1 µM), without a hit: at the top dose activity, negative = less viability, actives largely listed as cytotoxic; AID 686970;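 also: NT is the 2HG producing partner of a matched IDH1 knockdown line; potency is read from the fitted curve at half-maximal effect; 0% = DMSO-treated cells and -100% = media-only wells without cells; nearly all actives have a fitted effect of over 55% in size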
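750 cells/well, RPMI + 5% FBS; 2 h settle, compound pin-transfer, 48 h at 37 degrees C. CellTiter-Glo 10 min RT, luminescence. Normalized to DMSO and media-only wells.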
IL1B secr inh: inhibitors of inflammasome signaling (IL-1 beta secretion); 360,000 compounds, 4.7% hits; THP-1 LPS/ATP IL-1B secretion, AlphaLISA, 16 h; stronger effect = lower value; AID 743279; activity change, % at 57.5 µM; in the data active = activity change below about -50%; inconclusive = mostly about -30% to -49%
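Secreted IL-1B measured by AlphaLISA bead assay after 16 h compound exposure of THP-1 cells; compounds (final up to 57.5 uM) added 1 h before LPS (250 ng/mL) and ATP (1.25 mM) stimulation; lower signal means less secretion.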
HT1080 IDH1KD tx: kills HT-1080 cells with IDH1 knockdown; HT-1080 IDH1 knockdown viability, ATP luminescence, 48 h; Potency, µM (series often up to 46.1 µM), for inactives: top-dose activity, negative = toxicity, most hits filed as cytotoxic; 360,000 compounds, 2% hits; AID 686971;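 also: potency is read from the fitted curve at half-maximal effect; 0% = DMSO wells and -100% = cell-free medium wells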
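After a 2 h attachment period, IDH1KD HT-1080 cells took pin-transferred compound for 48 h at 37 °C; ATP-based luminescence after 10 min room-temperature reagent incubation reported viability.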
An asterisk follows results filed as active; i = inactive; ? = inconclusive; nt = no result shown; ! = repeats disagree. The sample as a whole holds a higher share of hits than the screen did. Unless noted, calls follow the shape of the dose curve; as a rule, active = well fitted curve in the direction sought with a large enough effect; inconclusive = small, poorly fitted or top-dose-only effect, or another doubt; inactive = no such curve, though single readings can be large; an effect the other way counts as inactive or inconclusive. Unless noted, % is scaled to controls: 0 for no effect and ±100 for the full control effect.

SMILES	ALOX12 inh	TDP1 cell CPT	TDP1 cell noCPT	HT1080-NT tox	IL1B secr inh	HT1080 IDH1KD tx
N#CCSc1nc2c(sc(=S)n2Cc2ccco2)c(=O)n1-c1ccc(F)cc1	13%	?	?	?	-53*	?
COCCn1cnnc1SCC(=O)Nc1cc(OC)c([N+](=O)[O-])cc1C	-2%	-13%	-5%	16%	6	-2%
CSCCC(NC=O)C(=O)NC(C)C(=O)O (stereo unspecified)	8%	2.9µM*	0.65µM*	-1%	-22	7%
O=C(C1CCCN(S(=O)(=O)c2ccccc2)C1)N1CCCCC1 (stereo unspecified)	21%	-22%	-7%	8%	43	2%
CC(=O)C1=C(O)C(=O)N(Cc2ccccc2)C1c1cccc([N+](=O)[O-])c1 (stereo unspecified)	?	-2%	2%	3%	0	2%
O=C(COC(=O)/C=C/c1ccc2ccccc2n1)NNC(=O)c1ccc([N+](=O)[O-])cc1	-3%	10%	-9%	14%	-53*	9%
O=C1CN(c2nc(-c3cccs3)nc3sc4c(c23)CCCC4)CCN1	-13%	?	?	?	-94*	13µM*
O=C(COc1ccc(Cl)cc1Cl)c1ccc2ccccc2c1	13%	nt	nt	nt	nt	nt
CCOc1ccccc1NC(=O)CN1CCC(NC(=O)c2ccccc2C)CC1	-16%	23µM*	23µM*	-2%	1	-13%
CCC(=O)Nc1ccc(N2CCN(C(=O)c3ccccc3C)CC2)cc1	?	-20%	-15%	21%	-6	3%
COc1cccc(/C=N/Nc2ccc(C(=O)O)cc2)c1O	?	?	21µM*	18µM*	8	21µM*
CC(C)(C)N1CC(C(=O)Nc2cccc(Cl)c2Cl)CC1=O (stereo unspecified)	5%	26%	-7%	-9%	-69*	-1%
Cc1n[nH]c(=S)n(/N=C/c2cccs2)c1=O	?	?	6.5µM*	-9%	-6	1%
CCOc1ccccc1NC(=O)C(=O)NCCc1sc(-c2cccc(F)c2)nc1C	-38%	-19%	-11%	nt	nt	nt
COc1ccc2nc(NC(=O)c3ccoc3C)sc2c1	-1%	?	?	10µM*	-9	11µM*
N#CCC(=O)Nc1ccc(C(=O)Nc2cccc(S(N)(=O)=O)c2)cc1	33%	-5%	-4%	-3%	22	0%
O=C1NC[C@@H](c2ccccc2)OC(=O)[C@@H](Cc2ccc(F)cc2)C/C=C\C[C@@H]1CC(=O)N(CCO)Cc1ccccc1	9%	?	16µM*	11%	-14	-1%
O=C1C2C(c3ccccc3)CC=CC2[C@H](c2ccc(C(F)(F)F)cc2)N1Cc1ccccc1 (stereo partly specified)	-10%	18µM*	?	?	-18	?
CC1(C)Cc2c(ccc3ccccc23)C(=O)N1	-15%	?	21µM*	-17%	?	-17%
CCOC(=O)c1c(C)n(-c2ccc(C)cc2)c2ccc(OCC(O)CN3CCN(C)CC3)cc12 (stereo unspecified)	?	-88%	?	21µM*	-58*	18µM*
O=C(NCC(c1cccs1)N1CCOCC1)c1ccccc1NS(=O)(=O)c1ccc(Cl)c([N+](=O)[O-])c1 (stereo unspecified)	-21%	?	?	-11%	-10	-2%
